Experimental data taken from PubChem BioAssay (NCATS).
Results filed as inconclusive are left out. Where a call stands in place of a potency, no number is given. Active and inactive are the calls of the source. Unless noted, calls follow the shape of the dose curve; as a rule, active = well fitted curve in the direction sought with a large enough effect; inconclusive = small, poorly fitted or top-dose-only effect, or another doubt; inactive = no such curve, though single readings can be large; an effect the other way counts as inactive or inconclusive.

What was measured:
[1] = target: Cytochrome P450 1A2 (Homo sapiens) (UniProt P05177); assay: p450-cyp1a2 (AID 410; calls by dose curve; also: potency is read from the fitted curve at half-maximal effect)
In short: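 Read-out is luminescence from luciferin produced by CYP1A2 demethylation of Luciferin-ME (100uM, at Km). Detection reagent stopped the 60 min NADPH-dependent reaction; signals were normalized to 57 uM furafylline.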

[2] = target: Mitogen-activated protein kinase 10 (Mus musculus) (UniProt Q61831); assay: JNK3 AlphaScreen Assay (AID 530; active = well fitted curve in either direction with a large enough effect, not every such curve was filed as active;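 also: kinase came from lysate of stimulated human HepG2 cells; signal reports phosphorylation of biotinylated GST-cJun 1-79 at Ser73 with 10 µM ATP; series mostly up to about 57 µM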)
In short: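 HepG2 lysate (IL-1b/TNFa pre-activated) + biotin-GST-cJun 1-79 + anti-pSer73 cJun; cpd titration, 15 min RT; ATP 10 uM start; Tris pH 7.6, MgCl2, DTT, vanadate; beads in EDTA buffer; AlphaScreen.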

[3] = target: Cytochrome P450 2C9 (Homo sapiens) (UniProt P11712); assay: qHTS Assay for Inhibitors and Substrates of Cytochrome P450 2C9 (AID 883); also: potency is read from the fitted curve at half-maximal effect; nearly all actives have a fitted effect of over 60% in size
In short: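 Signal: luciferase luminescence reporting luciferin produced by CYP2C9. Conditions: 10nM enzyme, Luciferin-H 100uM at KM, 25mM KPO4, 37C, 60 min NADPH-driven reaction. Reference: 57uM sulphaphenazole as 100% inhibition.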

[4] = target: Cytochrome P450 3A4 (Homo sapiens) (UniProt P08684); assay: qHTS Assay for Inhibitors and Substrates of Cytochrome P450 3A4 (AID 884); also: potency is read from the fitted curve at half-maximal effect; nearly all actives have a fitted effect of over 50% in size
In short: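 Luminescent readout of luciferin produced by CYP3A4 (20 nM) dealkylation of Luciferin-PPXE, 25 uM (its KM). NADPH-driven reaction ran 60 min at RT after 10 min compound preincubation; data scaled to 57 uM ketoconazole as 100% inhibition.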

[5] = target: Cytochrome P450 3A4 (Homo sapiens) (UniProt P08684); assay: qHTS Assay for Activators of Cytochrome P450 3A4 (AID 885); also: nearly all actives have a fitted effect of over 65% in size
In short: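 CYP3A4 activity: Luciferin-PPXE O-dealkylation, 25uM substrate, 200mM KPO4, RT throughout. Read-out is luciferase luminescence; higher values reflect activation.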

[6] = target: 3',5'-cyclic-AMP phosphodiesterase 4B (Homo sapiens) (UniProt Q07343); assay: qHTS Assay for Inhibitors of PDE-IV (AID 607; active = well fitted activation curve with a large enough effect in the main read-out, with a control signal flat, not every such curve was filed as active)
In short: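 ACTOne HEK293 cells carry a modified cAMP-gated CNG channel and express endogenous PDE4; plated 1000 cells/well, compounds up to 22.9 uM final. Membrane-potential dye fluorescence (ex 535/em 590) was read; parental cells received 10 uM forskolin + 100 uM RO 20-1724.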

[7] = target: Cytochrome P450 2C19 (Homo sapiens) (UniProt P33261); assay: qHTS Assay for Inhibitors and Substrates of Cytochrome P450 2C19 (AID 899); also: potency is read from the fitted curve at half-maximal effect; nearly all actives have a fitted effect of over 60% in size
In short: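 Signal comes from luciferase acting on luciferin released by CYP2C19-mediated hydroxylation of Luciferin-H EGE, 10uM (KM). Assay mix: 5nM enzyme, 50mM KPO4; 60 min at 37C with NADPH regeneration. Data normalized against 57uM ketoconazole.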

[8] = target: Cytochrome P450 2D6 (Homo sapiens) (UniProt P10635); assay: qHTS Assay for Inhibitors and Substrates of Cytochrome P450 2D6 (AID 891); also: potency is read from the fitted curve at half-maximal effect; nearly all actives have a fitted effect of over 60% in size
In short: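 Luminescent read-out of luciferin formed by 5 nM human CYP2D6 demethylating 30 uM Luciferin-ME EGE (Km level) over 60 min at room temperature after NADPH regeneration addition. Data normalized to full inhibition by 1.43 uM quinidine.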

Sequence of 3',5'-cyclic-AMP phosphodiesterase 4B (Homo sapiens) (Q07343 whole entry, looked up): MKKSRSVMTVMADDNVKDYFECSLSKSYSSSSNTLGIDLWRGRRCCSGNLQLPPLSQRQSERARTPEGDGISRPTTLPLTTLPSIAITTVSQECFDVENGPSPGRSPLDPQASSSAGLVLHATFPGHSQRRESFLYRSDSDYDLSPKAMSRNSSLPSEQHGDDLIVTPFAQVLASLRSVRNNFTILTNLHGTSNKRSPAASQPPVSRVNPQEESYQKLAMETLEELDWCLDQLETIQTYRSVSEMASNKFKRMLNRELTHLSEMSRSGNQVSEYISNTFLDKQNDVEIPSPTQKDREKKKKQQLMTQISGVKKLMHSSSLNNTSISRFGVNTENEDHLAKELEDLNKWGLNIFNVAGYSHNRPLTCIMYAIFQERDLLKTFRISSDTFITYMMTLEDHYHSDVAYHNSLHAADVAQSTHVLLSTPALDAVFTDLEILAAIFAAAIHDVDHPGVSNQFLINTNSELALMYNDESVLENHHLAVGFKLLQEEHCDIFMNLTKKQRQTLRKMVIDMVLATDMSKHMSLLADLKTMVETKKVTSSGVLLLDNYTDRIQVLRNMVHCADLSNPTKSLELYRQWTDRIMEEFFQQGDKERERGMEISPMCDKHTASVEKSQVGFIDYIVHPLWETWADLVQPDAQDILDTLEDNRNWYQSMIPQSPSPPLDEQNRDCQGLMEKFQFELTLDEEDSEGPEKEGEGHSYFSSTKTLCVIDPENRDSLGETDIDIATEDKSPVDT
Sequence of Cytochrome P450 2C19 (Homo sapiens) (P33261 whole entry, looked up): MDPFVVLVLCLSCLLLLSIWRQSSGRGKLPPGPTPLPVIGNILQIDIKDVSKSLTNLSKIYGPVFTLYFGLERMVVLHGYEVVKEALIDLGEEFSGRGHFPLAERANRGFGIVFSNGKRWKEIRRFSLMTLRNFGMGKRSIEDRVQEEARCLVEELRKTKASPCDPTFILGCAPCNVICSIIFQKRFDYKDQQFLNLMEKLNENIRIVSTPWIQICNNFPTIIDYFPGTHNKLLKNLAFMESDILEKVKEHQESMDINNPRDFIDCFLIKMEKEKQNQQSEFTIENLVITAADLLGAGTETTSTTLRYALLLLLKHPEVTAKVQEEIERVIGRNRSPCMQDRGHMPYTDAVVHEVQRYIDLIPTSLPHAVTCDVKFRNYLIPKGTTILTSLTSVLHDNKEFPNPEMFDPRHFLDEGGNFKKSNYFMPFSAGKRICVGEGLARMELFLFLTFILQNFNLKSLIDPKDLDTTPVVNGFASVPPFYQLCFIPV
Sequence of Cytochrome P450 3A4 (Homo sapiens) (P08684 whole entry, looked up): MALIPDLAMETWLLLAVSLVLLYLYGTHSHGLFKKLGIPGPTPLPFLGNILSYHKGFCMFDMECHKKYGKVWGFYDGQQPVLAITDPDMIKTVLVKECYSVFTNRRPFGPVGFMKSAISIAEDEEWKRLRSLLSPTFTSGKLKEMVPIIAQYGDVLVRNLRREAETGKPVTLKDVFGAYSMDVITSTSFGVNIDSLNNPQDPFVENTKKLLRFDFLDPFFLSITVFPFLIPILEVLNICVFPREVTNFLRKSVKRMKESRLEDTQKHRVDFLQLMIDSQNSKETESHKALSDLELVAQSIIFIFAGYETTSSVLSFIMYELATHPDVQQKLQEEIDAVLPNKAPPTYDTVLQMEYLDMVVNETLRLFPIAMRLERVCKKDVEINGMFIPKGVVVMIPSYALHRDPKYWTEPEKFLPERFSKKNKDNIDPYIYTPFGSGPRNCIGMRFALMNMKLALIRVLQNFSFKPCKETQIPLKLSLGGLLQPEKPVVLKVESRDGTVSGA
Sequence of Cytochrome P450 1A2 (Homo sapiens) (P05177 whole entry, looked up): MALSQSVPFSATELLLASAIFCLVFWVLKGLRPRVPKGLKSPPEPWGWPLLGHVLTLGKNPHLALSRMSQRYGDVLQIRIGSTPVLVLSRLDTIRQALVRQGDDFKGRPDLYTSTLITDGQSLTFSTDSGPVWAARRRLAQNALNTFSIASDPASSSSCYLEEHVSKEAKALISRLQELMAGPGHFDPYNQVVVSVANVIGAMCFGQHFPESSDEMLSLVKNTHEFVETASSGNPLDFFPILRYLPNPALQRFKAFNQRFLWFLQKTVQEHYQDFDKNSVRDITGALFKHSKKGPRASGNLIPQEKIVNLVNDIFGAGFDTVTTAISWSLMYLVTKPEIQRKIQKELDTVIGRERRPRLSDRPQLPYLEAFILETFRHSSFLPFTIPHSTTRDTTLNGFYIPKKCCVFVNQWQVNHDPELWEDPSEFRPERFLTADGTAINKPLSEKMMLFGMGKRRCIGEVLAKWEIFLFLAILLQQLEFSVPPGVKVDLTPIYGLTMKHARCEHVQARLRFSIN
Sequence of Cytochrome P450 2C9 (Homo sapiens) (P11712 whole entry, looked up): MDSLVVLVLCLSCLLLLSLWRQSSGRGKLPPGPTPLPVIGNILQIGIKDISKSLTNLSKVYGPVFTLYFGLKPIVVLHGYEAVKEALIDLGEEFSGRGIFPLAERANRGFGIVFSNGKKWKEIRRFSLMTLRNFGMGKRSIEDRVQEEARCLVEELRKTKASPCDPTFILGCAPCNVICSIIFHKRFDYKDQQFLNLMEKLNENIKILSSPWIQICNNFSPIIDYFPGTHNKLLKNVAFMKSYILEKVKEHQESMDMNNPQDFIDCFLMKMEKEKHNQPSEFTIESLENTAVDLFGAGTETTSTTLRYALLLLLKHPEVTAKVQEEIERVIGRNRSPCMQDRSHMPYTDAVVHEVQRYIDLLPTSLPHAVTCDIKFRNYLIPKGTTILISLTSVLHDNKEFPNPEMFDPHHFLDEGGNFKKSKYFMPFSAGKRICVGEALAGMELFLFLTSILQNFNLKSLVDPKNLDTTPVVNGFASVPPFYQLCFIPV
Sequence of Cytochrome P450 2D6 (Homo sapiens) (P10635 whole entry, looked up): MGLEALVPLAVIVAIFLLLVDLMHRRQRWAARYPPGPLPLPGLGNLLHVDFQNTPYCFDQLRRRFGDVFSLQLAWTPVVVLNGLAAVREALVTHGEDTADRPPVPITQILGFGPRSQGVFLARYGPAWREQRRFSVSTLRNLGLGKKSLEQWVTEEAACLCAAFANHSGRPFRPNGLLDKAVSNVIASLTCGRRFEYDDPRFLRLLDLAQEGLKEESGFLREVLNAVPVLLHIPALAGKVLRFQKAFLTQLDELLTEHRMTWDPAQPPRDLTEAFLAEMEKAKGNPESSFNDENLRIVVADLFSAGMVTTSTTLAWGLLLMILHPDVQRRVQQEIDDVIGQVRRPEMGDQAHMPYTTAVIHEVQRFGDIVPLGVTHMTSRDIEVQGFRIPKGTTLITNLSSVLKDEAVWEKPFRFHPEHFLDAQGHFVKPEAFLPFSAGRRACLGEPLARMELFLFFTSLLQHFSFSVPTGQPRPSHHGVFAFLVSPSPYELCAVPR

Row | Structure (SMILES) | Potency [1] | Potency [2] | Potency [3] | Potency [4] | Potency [5] | Potency [6] | Potency [7] | Potency [8]
1 | COC(=O)[C@@]1(Cc2ccccc2)[C@H]2c3cc(C(=O)N4CCCC4)n(Cc4cc(F)cc5c4OCOC5)c3C[C@H]2CN1C(=O)c1ccccc1 | inactive | inactive | 0.316 µM (active) | 3.98 µM (active) | inactive | – | – | –
2 | C[C@H]1C2=C3C(CC[C@H]4C(OCc5ccc(F)cc5C(F)(F)F)OC[C@](C)([C@@H]34)N(C(=O)OC(C)(C)C)C2)C(CO)C1CO (some centres undefined) | 15.8 µM (active) | inactive | – | – | inactive | inactive | – | –
3 | CCCC[C@@H]1C[C@H]1C(NC(=O)c1ccccc1)c1ccccc1 (some centres undefined) | 2.51 µM (active) | inactive | 7.94 µM (active) | – | inactive | – | 0.398 µM (active) | –
4 | COC(=O)C1(C)C=C2C(=C(c3ccccc3)C(=O)C2C)CN1 (centres undefined) | 15.8 µM (active) | inactive | – | – | inactive | inactive | – | –
5 | C[C@@H](C(=O)NCc1ccc(S(C)(=O)=O)cc1)[C@@H]1C[C@@]1(C)[C@@H](NC(=O)OCc1ccccc1)c1ccccc1 | 15.8 µM (active) | inactive | – | – | inactive | inactive | 1.26 µM (active) | –
6 | CCC/C=C(\CCC)C(NS(=O)(=O)c1ccc(C(F)(F)F)cc1)c1ccc(-c2ccccc2)cc1 (centres undefined) | inactive | inactive | – | – | inactive | inactive | 7.94 µM (active) | –
7 | OC1c2ccccc2-c2nc3ccccc3cc21 (centres undefined) | 0.126 µM (active) | inactive | – | – | inactive | inactive | – | 20 µM (active)
8 | C[C@@H](C(=O)NCc1nc2ccccc2[nH]1)[C@@H]1C[C@@]1(C)[C@@H](NC(=O)OCc1ccccc1)c1ccccc1 | 12.6 µM (active) | inactive | – | – | inactive | inactive | – | –
9 | CC(C)=C1C(=O)C(c2ccccc2)=C2CN3C(=O)N(CCc4ccccc4)C(=O)[C@]3(Cc3ccccc3)[C@H]21 | inactive | inactive | – | – | inactive | inactive | – | –
10 | COC(=O)C1(Cc2ccccc2)C=C2C(=C(C)C(=O)C2C)CN1 (centres undefined) | 10 µM (active) | inactive | – | – | inactive | inactive | – | –
11 | COC(=O)[C@H]1C[C@@H]1[C@H](NC(=O)OCc1ccccc1)c1ccccc1 | 0.126 µM (active) | inactive | – | – | inactive | inactive | 3.16 µM (active) | –
12 | CCCCCC1=C2CNC(CCC)(C(=O)OC)C=C2C(C)C1=O (centres undefined) | 31.6 µM (active) | inactive | – | – | inactive | inactive | – | –
13 | C[C@@H](C(=O)Nc1ccc2ccccc2c1)[C@@H]1C[C@@]1(C)[C@@H](NC(=O)c1cnccn1)c1ccccc1 | 12.6 µM (active) | inactive | 0.0631 µM (active) | – | inactive | – | – | –
14 | CCC[C@@H]1C[C@@]1(CCC)C(NS(=O)(=O)c1cccc2cccnc12)c1ccc(Cl)cc1 (some centres undefined) | inactive | inactive | 7.94 µM (active) | 0.794 µM (active) | inactive | – | 3.16 µM (active) | –
15 | CCCC1(C(=O)OC)C=C2C(=C(C)C(=O)C2C)CN1 (centres undefined) | inactive | inactive | – | – | inactive | inactive | – | –
16 | O=C(Cc1ccccc1I)Nc1ccccc1 | 12.6 µM (active) | inactive | – | – | – | inactive | 6.31 µM (active) | –
17 | CC1=C(C(=O)OCc2ccccc2)C(c2ccc([N+](=O)[O-])cc2)NC(=O)N1CCCCCC(=O)O (centres undefined) | 15.8 µM (active) | inactive | – | – | inactive | inactive | – | –
18 | CCC/C=C(\CCC)C(NC(=O)c1cccs1)c1ccc(C(=O)OC)cc1 (centres undefined) | 5.01 µM (active) | inactive | 2 µM (active) | 1.26 µM (active) | inactive | – | 0.794 µM (active) | –
19 | COCC1C2CC[C@H]3C(OCc4ccc(F)cc4C(F)(F)F)OC[C@]4(C)[C@H]3C2=C(CN4C(=O)OC(C)(C)C)[C@H](C)C1COC (some centres undefined) | 31.6 µM (active) | inactive | – | – | inactive | inactive | – | –
20 | S=C(Nc1ccccc1)Nc1ccccc1C#Cc1ccccc1 | – | – | 3.98 µM (active) | – | – | – | – | –
21 | CCCC[C@@H]1C[C@H]1C(NC(=O)c1ccccc1)c1ccccc1C(F)(F)F (some centres undefined) | – | – | 1.26 µM (active) | – | – | – | – | –
22 | CCCC/C=C/C(NC(=O)Oc1cccc(C(F)(F)F)c1)c1ccccc1 (centres undefined) | 2.51 µM (active) | – | – | – | inactive | – | 3.16 µM (active) | –
23 | C[C@@H](C(=O)Nc1ccc2ccccc2c1)[C@@H]1C[C@@]1(C)[C@@H](NC(=O)c1ccncc1Cl)c1ccccc1 | 25.1 µM (active) | – | – | – | inactive | inactive | – | –
